The full data set covers some 8,800 targets. This sample favours those with a hit. About 0.5% of all pairs of compound and target were hits.
Each target was assayed with Cc1cn(-c2cc(NC(=O)c3ccc(C)c(Nc4nccc(-c5cccnc5)n4)c3)cc(C(F)(F)F)c2)cn1 [nilotinib] (assay: log2 fold change, soluble protein after heating vs DMSO (PISA); higher = thermal stabilisation; K562 lysate, 10 uM; active = over 0.2 and 3.5 SD of the protein, either way, in both replicates (recomputed)).
Outline: (§1)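 Soluble protein was defined as the supernatant remaining after 21,000xg for 90 min, following pooling of heated aliquots and adjustment to 0.5% NP-40 at 4°C. Before that, crude K562 extract at 1 mg/mL protein in PBS pH 7.4 with 1 mM MgCl2 was treated with 10 μM compound for 30 min and heated for 3 min across 48°C-58°C. Quantification used TMTpro 16plex LC-MS/MS with channel sums equalised, and values are log-two fold changes in thermal stability relative to solvent controls from duplicates.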

Chain of UniProt O94776 (O94776 whole entry, looked up): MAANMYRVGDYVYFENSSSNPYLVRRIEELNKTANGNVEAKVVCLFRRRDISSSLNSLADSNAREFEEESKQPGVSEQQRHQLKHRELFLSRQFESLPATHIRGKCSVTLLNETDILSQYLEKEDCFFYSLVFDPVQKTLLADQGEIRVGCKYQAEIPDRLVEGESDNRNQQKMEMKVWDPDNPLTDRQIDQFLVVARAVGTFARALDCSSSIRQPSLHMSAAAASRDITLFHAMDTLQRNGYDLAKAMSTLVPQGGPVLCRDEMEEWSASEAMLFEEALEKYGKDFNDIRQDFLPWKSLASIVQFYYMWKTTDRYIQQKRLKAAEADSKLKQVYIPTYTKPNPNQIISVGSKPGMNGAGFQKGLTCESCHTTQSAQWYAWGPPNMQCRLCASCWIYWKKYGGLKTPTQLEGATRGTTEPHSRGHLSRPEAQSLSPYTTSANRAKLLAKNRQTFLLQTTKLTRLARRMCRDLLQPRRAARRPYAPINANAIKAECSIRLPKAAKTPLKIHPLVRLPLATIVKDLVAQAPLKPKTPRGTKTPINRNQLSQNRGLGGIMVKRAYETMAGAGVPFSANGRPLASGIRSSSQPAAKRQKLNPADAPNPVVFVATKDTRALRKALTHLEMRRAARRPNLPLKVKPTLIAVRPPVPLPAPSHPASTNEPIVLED
Chain of UniProt Q86UW6 (Q86UW6 whole entry, looked up): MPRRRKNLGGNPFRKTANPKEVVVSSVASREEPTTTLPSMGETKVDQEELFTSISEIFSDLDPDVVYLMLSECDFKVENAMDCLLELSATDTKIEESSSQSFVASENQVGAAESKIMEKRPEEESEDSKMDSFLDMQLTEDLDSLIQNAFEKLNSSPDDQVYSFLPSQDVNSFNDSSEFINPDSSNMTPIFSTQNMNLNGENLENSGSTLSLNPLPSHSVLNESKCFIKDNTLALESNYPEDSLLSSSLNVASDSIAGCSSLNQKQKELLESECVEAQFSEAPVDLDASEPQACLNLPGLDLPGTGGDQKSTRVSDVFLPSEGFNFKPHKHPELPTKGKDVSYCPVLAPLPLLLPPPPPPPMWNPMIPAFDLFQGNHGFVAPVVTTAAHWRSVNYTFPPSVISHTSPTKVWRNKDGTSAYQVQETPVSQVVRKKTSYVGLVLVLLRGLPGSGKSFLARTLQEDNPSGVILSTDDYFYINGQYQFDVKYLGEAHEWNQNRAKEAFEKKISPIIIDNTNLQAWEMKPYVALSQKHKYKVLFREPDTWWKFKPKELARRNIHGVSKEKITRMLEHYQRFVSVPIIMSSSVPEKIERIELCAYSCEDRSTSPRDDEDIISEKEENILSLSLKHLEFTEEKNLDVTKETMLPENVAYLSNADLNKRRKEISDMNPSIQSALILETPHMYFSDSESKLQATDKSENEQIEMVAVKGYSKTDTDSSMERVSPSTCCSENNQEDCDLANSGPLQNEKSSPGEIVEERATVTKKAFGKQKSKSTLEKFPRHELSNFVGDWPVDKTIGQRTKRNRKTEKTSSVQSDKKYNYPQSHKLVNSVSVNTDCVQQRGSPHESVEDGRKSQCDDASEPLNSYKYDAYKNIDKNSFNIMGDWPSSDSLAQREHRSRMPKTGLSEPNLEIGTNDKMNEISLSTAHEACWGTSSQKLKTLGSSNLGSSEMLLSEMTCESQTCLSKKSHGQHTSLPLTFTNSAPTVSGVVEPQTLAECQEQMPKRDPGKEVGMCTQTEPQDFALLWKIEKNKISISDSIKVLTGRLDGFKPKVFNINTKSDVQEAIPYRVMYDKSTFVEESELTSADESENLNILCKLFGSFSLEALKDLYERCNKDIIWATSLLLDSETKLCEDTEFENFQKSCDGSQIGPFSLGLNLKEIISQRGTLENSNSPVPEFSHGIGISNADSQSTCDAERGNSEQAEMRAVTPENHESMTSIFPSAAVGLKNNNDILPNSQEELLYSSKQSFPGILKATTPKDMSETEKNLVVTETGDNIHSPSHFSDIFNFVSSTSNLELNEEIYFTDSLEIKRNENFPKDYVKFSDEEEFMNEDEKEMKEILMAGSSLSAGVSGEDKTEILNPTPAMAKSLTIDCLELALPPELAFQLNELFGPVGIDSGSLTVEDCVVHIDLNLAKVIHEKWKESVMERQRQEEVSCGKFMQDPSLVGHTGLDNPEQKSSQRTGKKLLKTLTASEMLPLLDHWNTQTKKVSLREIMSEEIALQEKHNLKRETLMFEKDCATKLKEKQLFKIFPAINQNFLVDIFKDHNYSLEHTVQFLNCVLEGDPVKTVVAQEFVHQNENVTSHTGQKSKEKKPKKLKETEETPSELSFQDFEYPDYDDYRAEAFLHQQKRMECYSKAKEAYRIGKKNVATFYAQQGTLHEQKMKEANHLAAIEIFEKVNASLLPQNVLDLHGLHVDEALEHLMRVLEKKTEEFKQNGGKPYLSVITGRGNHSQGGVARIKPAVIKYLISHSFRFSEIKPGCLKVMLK
Chain of UniProt O00159 (O00159 whole entry, looked up): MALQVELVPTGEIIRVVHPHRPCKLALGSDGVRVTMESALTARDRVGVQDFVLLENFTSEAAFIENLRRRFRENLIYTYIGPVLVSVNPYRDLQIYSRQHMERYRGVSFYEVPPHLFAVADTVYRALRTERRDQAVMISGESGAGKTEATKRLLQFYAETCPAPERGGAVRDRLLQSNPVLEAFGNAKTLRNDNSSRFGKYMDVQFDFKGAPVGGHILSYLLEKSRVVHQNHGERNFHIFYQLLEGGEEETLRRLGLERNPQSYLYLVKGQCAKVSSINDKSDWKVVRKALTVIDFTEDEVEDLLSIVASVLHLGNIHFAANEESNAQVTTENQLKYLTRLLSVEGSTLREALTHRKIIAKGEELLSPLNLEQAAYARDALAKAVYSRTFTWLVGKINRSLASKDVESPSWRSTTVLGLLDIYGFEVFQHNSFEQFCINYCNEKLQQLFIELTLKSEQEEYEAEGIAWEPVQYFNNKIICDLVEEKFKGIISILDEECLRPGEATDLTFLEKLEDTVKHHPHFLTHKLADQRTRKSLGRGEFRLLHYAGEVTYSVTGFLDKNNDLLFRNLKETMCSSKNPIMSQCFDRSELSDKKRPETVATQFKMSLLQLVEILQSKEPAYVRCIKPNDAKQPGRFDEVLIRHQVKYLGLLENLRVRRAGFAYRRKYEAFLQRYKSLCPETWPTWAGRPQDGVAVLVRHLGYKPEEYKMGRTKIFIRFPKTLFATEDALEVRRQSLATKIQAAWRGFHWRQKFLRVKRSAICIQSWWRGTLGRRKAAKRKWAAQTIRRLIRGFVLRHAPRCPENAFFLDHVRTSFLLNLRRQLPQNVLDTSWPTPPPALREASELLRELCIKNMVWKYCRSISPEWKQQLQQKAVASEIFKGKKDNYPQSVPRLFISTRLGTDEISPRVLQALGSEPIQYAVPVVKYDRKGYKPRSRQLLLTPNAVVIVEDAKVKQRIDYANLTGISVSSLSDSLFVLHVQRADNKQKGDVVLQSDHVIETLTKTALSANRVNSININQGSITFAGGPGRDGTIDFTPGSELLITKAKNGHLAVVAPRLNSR
Chain of UniProt Q9NTK5 (Q9NTK5 whole entry, looked up): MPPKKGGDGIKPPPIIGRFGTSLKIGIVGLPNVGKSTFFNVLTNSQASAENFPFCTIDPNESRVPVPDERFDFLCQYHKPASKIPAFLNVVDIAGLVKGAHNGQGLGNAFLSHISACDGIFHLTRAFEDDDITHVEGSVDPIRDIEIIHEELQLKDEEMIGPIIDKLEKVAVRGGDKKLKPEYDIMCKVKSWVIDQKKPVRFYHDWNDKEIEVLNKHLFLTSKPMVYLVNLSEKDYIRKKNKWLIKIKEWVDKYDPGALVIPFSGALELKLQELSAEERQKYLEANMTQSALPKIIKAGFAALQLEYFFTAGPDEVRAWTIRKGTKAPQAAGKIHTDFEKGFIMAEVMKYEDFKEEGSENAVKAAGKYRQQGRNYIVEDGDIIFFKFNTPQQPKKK
Chain of UniProt Q9BTX1 (Q9BTX1 whole entry, looked up): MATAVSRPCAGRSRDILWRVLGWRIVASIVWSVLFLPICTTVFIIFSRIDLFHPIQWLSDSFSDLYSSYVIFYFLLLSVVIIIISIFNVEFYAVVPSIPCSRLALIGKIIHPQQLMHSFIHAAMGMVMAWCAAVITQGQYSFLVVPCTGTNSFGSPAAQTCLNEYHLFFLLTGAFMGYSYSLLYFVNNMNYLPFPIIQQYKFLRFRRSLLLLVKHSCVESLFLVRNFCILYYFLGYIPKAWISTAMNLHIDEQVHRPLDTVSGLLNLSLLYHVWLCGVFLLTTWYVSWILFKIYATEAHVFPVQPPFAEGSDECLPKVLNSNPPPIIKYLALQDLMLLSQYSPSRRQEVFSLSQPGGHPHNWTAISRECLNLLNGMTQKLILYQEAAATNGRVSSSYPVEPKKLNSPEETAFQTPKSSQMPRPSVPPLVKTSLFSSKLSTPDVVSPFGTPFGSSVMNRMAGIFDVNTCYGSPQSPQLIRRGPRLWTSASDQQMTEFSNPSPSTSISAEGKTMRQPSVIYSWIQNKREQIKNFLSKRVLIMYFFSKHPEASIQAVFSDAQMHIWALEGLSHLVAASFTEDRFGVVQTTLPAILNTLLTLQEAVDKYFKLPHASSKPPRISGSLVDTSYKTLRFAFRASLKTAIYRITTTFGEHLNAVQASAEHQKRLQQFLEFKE
Chain of UniProt O43913 (O43913 whole entry, looked up): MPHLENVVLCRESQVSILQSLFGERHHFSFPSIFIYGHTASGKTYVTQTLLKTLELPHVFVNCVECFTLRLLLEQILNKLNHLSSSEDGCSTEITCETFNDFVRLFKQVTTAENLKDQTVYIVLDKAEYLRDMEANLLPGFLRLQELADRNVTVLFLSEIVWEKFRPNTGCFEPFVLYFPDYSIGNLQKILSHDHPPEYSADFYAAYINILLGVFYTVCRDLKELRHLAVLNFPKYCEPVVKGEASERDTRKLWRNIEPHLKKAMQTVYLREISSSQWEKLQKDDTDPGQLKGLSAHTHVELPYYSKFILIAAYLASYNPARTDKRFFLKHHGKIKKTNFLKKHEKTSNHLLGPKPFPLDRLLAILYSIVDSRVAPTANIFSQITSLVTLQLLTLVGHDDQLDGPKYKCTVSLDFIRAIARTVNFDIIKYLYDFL

log2 fold change, inactive:
OGFOD2 (UniProt Q6N063) -0.002
MTA2 (UniProt O94776) 0.001
NDC1 (UniProt Q9BTX1) -0.019
OLA1 (UniProt Q9NTK5) 0.001
OCRL (UniProt Q01968) -0.095
NCAPG2 (UniProt Q86XI2) -0.002
NUP133 (UniProt Q8WUM0) 0.023
NCKAP1L (UniProt P55160) 0.001
MRPL53 (UniProt Q96EL3) -0.04
MRPS12 (UniProt O15235) -0.026
NDUFS1 isoform 2 (UniProt P28331) 0.005
NCOR2 (UniProt C9J0Q5) 0.09
NUP205 (UniProt Q92621) -0.014
MTOR (UniProt P42345) 0.007
NF1 (UniProt P21359) -0.021
ORC5 (UniProt O43913) -0.043
OSBP2 (UniProt Q969R2) -0.053
PANK2 (UniProt Q9BZ23) -0.068
MYCBP2 (UniProt O75592) 0.028
NPTN (UniProt Q9Y639) -0.029
NNT (UniProt Q13423) -0.017
OAT (UniProt P04181) 0.012
MTHFD1, A0A384N5Y3 0.005
NIPBL (UniProt Q6KC79) 0.06
NBEAL2 (UniProt Q6ZNJ1) 0.031
N4BP2 (UniProt Q86UW6) 0.026
NFKBIE (UniProt O00221) -0.074
MTA3 (UniProt Q9BTC8) 0.034
NFATC4 isoform 2 (UniProt Q14934) -0.046
NAA35 (UniProt Q5VZE5) -0.019
OPA1 isoform 2 (UniProt O60313) 0.026
NAA30 (UniProt Q147X3) -0.036
MYO1C (UniProt O00159) 0.019
NUF2 (UniProt Q9BZD4) -0.011
NCAPH (UniProt Q15003) -0.033

The targets below were run with Cc1nc(Nc2n[nH]c3c2CN(C(=O)N[C@H](CN(C)C)c2ccccc2)C3(C)C)c2sccc2n1 in the same assay as above.
Outline: as §1

log2 fold change, inactive:
OGFOD2 (UniProt Q6N063) 0.005
MTA2 (UniProt O94776) 0.017
NDC1 (UniProt Q9BTX1) -0.006
OLA1 (UniProt Q9NTK5) -0.009
OCRL (UniProt Q01968) 0.083
NCAPG2 (UniProt Q86XI2) -0.035
NUP133 (UniProt Q8WUM0) -0.006
NCKAP1L (UniProt P55160) -0.017
MRPL53 (UniProt Q96EL3) 0.026
MRPS12 (UniProt O15235) 0.061
NDUFS1 isoform 2 (UniProt P28331) -0.001
NCOR2 (UniProt C9J0Q5) -0.034
NUP205 (UniProt Q92621) 0.004
MTOR (UniProt P42345) -0.022
NF1 (UniProt P21359) 0.053
ORC5 (UniProt O43913) -0.004
OSBP2 (UniProt Q969R2) -0.038
PANK2 (UniProt Q9BZ23) -0.111
MYCBP2 (UniProt O75592) -0.013
NPTN (UniProt Q9Y639) 0.005
NNT (UniProt Q13423) 0.001
OAT (UniProt P04181) -0.038
MTHFD1, A0A384N5Y3 -0.018
NIPBL (UniProt Q6KC79) -0.002
NBEAL2 (UniProt Q6ZNJ1) -0.008
N4BP2 (UniProt Q86UW6) 0.036
NFKBIE (UniProt O00221) 0.014
MTA3 (UniProt Q9BTC8) -0.059
NFATC4 isoform 2 (UniProt Q14934) -0.018
NAA35 (UniProt Q5VZE5) 0.014
OPA1 isoform 2 (UniProt O60313) -0.008
NAA30 (UniProt Q147X3) 0.019
MYO1C (UniProt O00159) -0.013
NUF2 (UniProt Q9BZD4) 0.002
NCAPH (UniProt Q15003) 0

The targets below were run with Cc1nc(Nc2ncc(C(=O)Nc3c(C)cccc3Cl)s2)cc(N2CCN(CCO)CC2)n1 [dasatinib] in the same assay as above.
Outline: as §1

log2 fold change, inactive:
OGFOD2 (UniProt Q6N063) 0.006
MTA2 (UniProt O94776) -0.019
NDC1 (UniProt Q9BTX1) -0.071
OLA1 (UniProt Q9NTK5) -0.023
OCRL (UniProt Q01968) -0.044
NCAPG2 (UniProt Q86XI2) -0.078
NUP133 (UniProt Q8WUM0) -0.026
NCKAP1L (UniProt P55160) -0.034
MRPL53 (UniProt Q96EL3) -0.018
MRPS12 (UniProt O15235) -0.104
NDUFS1 isoform 2 (UniProt P28331) 0.013
NCOR2 (UniProt C9J0Q5) -0.082
NUP205 (UniProt Q92621) -0.04
MTOR (UniProt P42345) -0.064
NF1 (UniProt P21359) 0.007
ORC5 (UniProt O43913) -0.047
OSBP2 (UniProt Q969R2) -0.089
PANK2 (UniProt Q9BZ23) 0.135
MYCBP2 (UniProt O75592) -0.038
NPTN (UniProt Q9Y639) -0.06
NNT (UniProt Q13423) 0.003
OAT (UniProt P04181) -0.033
MTHFD1, A0A384N5Y3 -0.081
NIPBL (UniProt Q6KC79) -0.037
NBEAL2 (UniProt Q6ZNJ1) -0.069
N4BP2 (UniProt Q86UW6) -0.024
NFKBIE (UniProt O00221) -0.053
MTA3 (UniProt Q9BTC8) -0.005
NFATC4 isoform 2 (UniProt Q14934) 0.055
NAA35 (UniProt Q5VZE5) -0.005
OPA1 isoform 2 (UniProt O60313) -0.07
NAA30 (UniProt Q147X3) -0.042
MYO1C (UniProt O00159) 0.112
NUF2 (UniProt Q9BZD4) -0.044
NCAPH (UniProt Q15003) -0.03

Reference: the supplement of paper PMC10849652
